# Results as given in PubChem BioAssay (NCATS).
# Results filed as inconclusive are left out. Where a call stands in place of a potency, no number is given. Active and inactive are the calls of the source. Calls follow the shape of the dose curve; as a rule, active = well fitted curve in the direction sought with a large enough effect; inconclusive = small, poorly fitted or top-dose-only effect, or another doubt; inactive = no such curve, though single readings can be large; an effect the other way counts as inactive or inconclusive.
# Tests used:
# [1] = S16 Schwann cell PMP22 intronic element firefly luciferase assay (AID 624032); details: S16 rat Schwann cells, PMP22 element FLuc, 24 h; series mostly up to 57.5 µM; also: nearly all actives have a fitted effect of over 30% in size
# Procedure, shortened: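 Rat S16 Schwann cells stably carrying a PMP22 intronic element-driven Fluc reporter were seeded overnight, then exposed to compounds for 24 h at 37 °C. Luminescence was normalized to PTC124 (positive control) and DMSO (0% activity).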
# 7G8 = test: qHTS profiling for inhibitors of Plasmodium falciparum proliferation (AID 504749); also: nearly all actives have a fitted effect of over 60% in size; also: potency is read from the fitted curve at half-maximal effect; details: P. falciparum in erythrocytes, SYBR Green DNA, 72 h; series mostly up to 28.7 µM
# Procedure, shortened: (§1)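 Fluorescence of SYBR Green-bound parasite DNA, read at 485/535 nm, served as the growth measure. Infected erythrocytes were cultured with compound 72 h; artemisinin (0.29 uM) and DMSO wells defined the normalization range.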
# CP260 = test: as above; details: P. falciparum in erythrocytes, SYBR Green DNA, 72 h; series mostly up to 28.7 µM
# Procedure, shortened: as §1
# DIV17 = test: as above; details: P. falciparum in erythrocytes, SYBR Green DNA, 72 h; series mostly up to 28.7 µM
# Procedure, shortened: as §1
# TAB109 = test: as above; details: P. falciparum in erythrocytes, SYBR Green DNA, 72 h; series mostly up to 28.7 µM
# Procedure, shortened: as §1
# [2] = Inducers of the Endoplasmic Reticulum Stress Response (ERSR) in human glioma: Validation (AID 504836); details: human glioma cells, ER stress response reporter; series mostly up to 38.3 µM
# Procedure, shortened: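 Stably transfected U87-MG human glioma cells carrying a GRP78-based luminescent sensor were seeded at 1000 cells/well, pin-dosed with compounds and incubated 16 h. Luciferase reagent was then added, and end-point luminescence was read after 10 min at room temperature.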
# W2 = test: qHTS profiling for inhibitors of Plasmodium falciparum proliferation (AID 504749); also: nearly all actives have a fitted effect of over 60% in size; also: potency is read from the fitted curve at half-maximal effect; details: P. falciparum in erythrocytes, SYBR Green DNA, 72 h; series mostly up to 28.7 µM
# Procedure, shortened: as §1
# [3] = target: Cytochrome P450 3A4 (Homo sapiens) (UniProt P08684); test: qHTS Assay for Inhibitors and Substrates of Cytochrome P450 3A4 (AID 884); details: recombinant CYP3A4, Luciferin-PPXE luminescence; series mostly up to 57.1 µM; also: nearly all actives have a fitted effect of over 50% in size
# Chain of Cytochrome P450 3A4 (Homo sapiens) (P08684 whole entry, looked up): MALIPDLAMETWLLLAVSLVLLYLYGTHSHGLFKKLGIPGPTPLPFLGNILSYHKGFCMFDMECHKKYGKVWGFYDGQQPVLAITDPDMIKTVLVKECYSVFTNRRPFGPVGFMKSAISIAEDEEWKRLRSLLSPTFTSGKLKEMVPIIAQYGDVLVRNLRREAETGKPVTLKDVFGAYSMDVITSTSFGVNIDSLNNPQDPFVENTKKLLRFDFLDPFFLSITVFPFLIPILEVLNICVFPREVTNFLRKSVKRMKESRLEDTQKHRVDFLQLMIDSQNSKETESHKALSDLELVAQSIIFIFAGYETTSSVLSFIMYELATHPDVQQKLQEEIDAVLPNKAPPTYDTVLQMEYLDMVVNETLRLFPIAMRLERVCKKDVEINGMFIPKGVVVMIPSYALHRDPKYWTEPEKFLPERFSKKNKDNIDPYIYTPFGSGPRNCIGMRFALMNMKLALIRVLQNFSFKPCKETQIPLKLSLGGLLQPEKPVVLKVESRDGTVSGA
# Procedure, shortened: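 Luminescent readout of luciferin produced by CYP3A4 (20 nM) dealkylation of Luciferin-PPXE, 25 uM (its KM). NADPH-driven reaction ran 60 min at RT after 10 min compound preincubation; data scaled to 57 uM ketoconazole as 100% inhibition.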
# [4] = target: DNA dC->dU-editing enzyme APOBEC-3G (Homo sapiens) (UniProt Q9HC16); test: qHTS for inhibitors of Vif-A3G interactions: Validation (AID 588379); details: Vif-A3G protein interaction assay; series mostly up to 46.1 µM
# Chain of DNA dC->dU-editing enzyme APOBEC-3G (Homo sapiens) (Q9HC16 whole entry, looked up): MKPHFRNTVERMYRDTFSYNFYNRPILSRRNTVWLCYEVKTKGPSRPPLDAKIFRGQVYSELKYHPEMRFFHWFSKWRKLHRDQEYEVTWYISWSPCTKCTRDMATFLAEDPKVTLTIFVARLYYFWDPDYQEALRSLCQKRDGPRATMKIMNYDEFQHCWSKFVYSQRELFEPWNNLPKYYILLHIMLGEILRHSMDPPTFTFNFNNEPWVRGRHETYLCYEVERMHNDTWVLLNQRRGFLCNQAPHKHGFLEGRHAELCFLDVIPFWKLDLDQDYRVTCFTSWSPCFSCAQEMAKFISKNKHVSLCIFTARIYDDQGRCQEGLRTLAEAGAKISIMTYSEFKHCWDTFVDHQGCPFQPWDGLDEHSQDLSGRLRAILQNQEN
# Procedure, shortened: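 Yellow fluorescence (Ex 488, Em 500-530) of Vif-coexpressing HeLa A3G-eYFP cells, scanned by Acumen cytometer, reports blocked A3G degradation. Cells plated at 700/well overnight at 37 deg C before compound addition, then a further overnight compound incubation at 37 deg C.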
# [5] = target: Cytochrome P450 3A4 (Homo sapiens) (UniProt P08684); test: qHTS Assay for Activators of Cytochrome P450 3A4 (AID 885); details: recombinant CYP3A4, Luciferin-PPXE luminescence, 60 min; series mostly up to 57.1 µM; also: nearly all actives have a fitted effect of over 65% in size
# Procedure, shortened: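 Using 20nM recombinant human CYP3A4 in potassium phosphate (200mM), substrate Luciferin-PPXE at 25uM, luminescent luciferin detection followed a 60-min RT NADPH reaction; data scaled to 57 uM ketoconazole.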
# [6] = Confirmation and Secondary Assay for Modulators of Hemoglobin Beta Chain Splicing at IVS2 654 locus (AID 910); details: HeLa EGFP-654 splicing reporter, GFP fluorescence, 48 h; series mostly up to 46.1 µM;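 also: per-well total GFP intensity by laser scanning cytometry after 2-day treatment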
# Procedure, shortened: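 HeLa cells stably carrying EGFP interrupted by mutant beta-globin IVS2-654 intron (CMV-driven) were treated with compound for 2 days at 37C; corrected splicing was scored as total peak GFP intensity per well (488 nm excitation, 500-520 nm emission).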
# [7] = Confirmation and Secondary Assay for Modulators of Hemoglobin Beta Chain Splicing at IVS2 705 locus (AID 930); details: HeLa EGFP-705 splicing reporter, GFP fluorescence, 48 h; series mostly up to 46.1 µM;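 also: HeLa cells stably expressing the EGFP-705 splicing reporter; GFP fluorescence per well restored by corrected splicing of the IVS2-705 intron in EGFP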
# Procedure, shortened: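 HeLa IVS2-705 EGFP reporter cells, 500/well, compound 2 d at 37C; correct splicing yields fluorescent EGFP. Control: 500 nM antisense PNA. Read-out: total peak GFP intensity.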
# [8] = target: Alpha-galactosidase (Coffea arabica) (UniProt Q42656); test: Counterscreen for Glucocerebrosidase Inhibitors: qHTS Assay for Coffee Bean alpha-Galactosidase at pH 4.5 (AID 957); details: purified coffee bean alpha-galactosidase, fluorogenic substrate; series mostly up to 76.9 µM
# Chain of Alpha-galactosidase (Coffea arabica) (Q42656 whole entry, looked up): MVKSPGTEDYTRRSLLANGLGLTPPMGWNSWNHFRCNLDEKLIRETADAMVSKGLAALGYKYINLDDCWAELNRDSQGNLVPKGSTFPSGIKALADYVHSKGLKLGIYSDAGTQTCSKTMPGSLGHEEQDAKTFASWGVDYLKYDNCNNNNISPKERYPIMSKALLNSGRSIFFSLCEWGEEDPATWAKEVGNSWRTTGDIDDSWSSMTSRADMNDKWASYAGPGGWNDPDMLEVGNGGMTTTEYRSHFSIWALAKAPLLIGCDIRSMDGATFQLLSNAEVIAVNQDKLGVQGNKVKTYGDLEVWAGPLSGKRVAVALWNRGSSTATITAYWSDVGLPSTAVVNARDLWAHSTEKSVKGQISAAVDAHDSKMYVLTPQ
# Procedure, shortened: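 Quantitative HTS of compounds (0.7 nM to 77 uM) against coffee bean alpha-galactosidase at pH 4.5, measuring 4-methylumbelliferone fluorescence released from 80 uM substrate.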
# [9] = target: Alpha-galactosidase (Coffea arabica) (UniProt Q42656); test: Counterscreen for Glucocerebrosidase Inhibitors: qHTS Assay for Coffee Bean alpha-Galactosidase at pH 5.9 (AID 998); details: coffee bean alpha-galactosidase enzyme assay; series mostly up to 76.9 µM
# Procedure, shortened: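 In 50 mM citric acid pH 5.9 with 0.005% Tween-20, coffee bean enzyme hydrolyses 80 uM 4-MU alpha-D-galactopyranoside over 20 min at RT. Activity is normalized to controls; AC50 comes from Hill-modelled concentration-response data.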
smiles,measurement,setting,value
NC(Cc1ccc(Oc2cc(I)c(O)c(I)c2)c(I)c1)C(=O)O (centres undefined),Potency,[1],inactive
same,Potency,7G8,inactive
same,Potency,CP260,inactive
same,Potency,DIV17,inactive
same,Potency,TAB109,inactive
O=C1CC2OCC=C3CN4CCC56c7ccccc7N1C5[C@H]2[C@H]3C[C@H]46 (some centres undefined) (tested in a mixture with another compound),Potency,[1],inactive
CC(C)CCC(=O)OC1CCC2C3CCC4=CC(=O)CC[C@]4(C)C3CC[C@]12C (some centres undefined),Potency,7G8,10 µM (active)
same,Potency,CP260,11.2 µM (active)
same,Potency,DIV17,inactive
COc1ccccc1N1CCN(CCN(C(=O)c2ccc(I)cc2)c2ccccn2)CC1,outcome,[2],inactive
CCCC(C)C1(CC)C(=O)NC(=S)NC1=O (centres undefined),Potency,[1],inactive
same,Potency,CP260,inactive
same,Potency,DIV17,inactive
same,Potency,TAB109,inactive
same,Potency,W2,9.53 µM (active)
C#C[C@]1(O)CC[C@H]2[C@@H]3CCC4=CC(=O)CCC4(C)[C@H]3CCC21C (some centres undefined),Potency,[1],inactive
same,Potency,CP260,inactive
same,Potency,DIV17,inactive
same,Potency,TAB109,inactive
same,Potency,W2,inactive
CC(=O)Oc1ccc2c3c1OC1[C@@H](OC(C)=O)C=C[C@H]4[C@H](C2)N(C)CC[C@]314 (some centres undefined),Potency,[1],inactive
same,Potency,CP260,inactive
same,Potency,TAB109,inactive
same,Potency,W2,inactive
Cc1ccccc1/C=C/C1=NCCN1,outcome,[2],inactive
CC(=O)O[C@H]1C[C@H](O[C@H]2[C@@H](O)CC(O[C@H]3[C@@H](O)C[C@H](O[C@H]4CC[C@@]5(C)[C@H](CC[C@@H]6[C@@H]5CC[C@]5(C)[C@@H](C7=CC(=O)OC7)CC[C@]65O)C4)O[C@@H]3C)O[C@@H]2C)O[C@H](C)[C@H]1O[C@@H]1O[C@H](CO)[C@@H](O)[C@H](O)[C@H]1O (some centres undefined),Potency,CP260,inactive
same,Potency,W2,inactive
CC1(C)S[C@H]2[C@@H](N)C(=O)N2[C@H]1C(=O)O,Potency,[3],inactive
same,outcome,[4],inactive
CC1=CC(=O)c2c(O)cccc2C1=O,Potency,[3],inactive
same,Potency,[5],inactive
same,Potency,[6],inactive
same,outcome,[7],inactive
same,outcome,[4],inactive
C[C@]12CCC3C(CC[C@]4(O)C[C@@H](O)CC[C@]34C=O)[C@@]1(O)CC[C@@H]2C1=CC(=O)OC1 (some centres undefined),outcome,[4],inactive
COC1=C(OC)C(=O)c2ccccc2C1=O,outcome,[8],inactive
same,outcome,[9],inactive
same,outcome,[2],inactive
CC(C)(C)c1cc(/C=C(\C#N)C(N)=S)cc(C(C)(C)C)c1O,outcome,[8],inactive
same,outcome,[9],inactive
same,outcome,[2],inactive
NS(=O)(=O)C#Cc1ccccc1,outcome,[2],inactive
O=C(c1ccc(Cl)cc1)N1CCN(c2ccc([N+](=O)[O-])c3ncccc23)CC1,outcome,[2],inactive
CSc1ccccc1N1CCN(CCCCCC(=O)NC2CCCc3ccccc32)CC1 (centres undefined),outcome,[2],inactive
